Columns and labels:
Assay in all cases: PBM binding z-score (relative to random genomic background probes); higher = stronger binding; sequences stand for … in GC…GCGATTGACAGCGTAGAATGAAGG
[1] = test system: FXR:RXRa (NR concentration 270 nM, RXRa partner concentration 90 nM)
How it was run: (§1)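 Each nuclear receptor dimer, without ligand, was incubated for 1 h on custom Agilent 4×180K protein-binding microarrays. Binding was detected with antibodies against each partner (one per run), and scanned fluorescence was regression-normalized. The binding z-scores are referenced to random human genomic background probes.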

[2] = test system: LXRa:RXRa (NR concentration 270 nM, RXRa partner concentration 90 nM)
How it was run: as §1

[3] = test system: LXRa homodimer (NR concentration 270 nM)
How it was run: as §1

[4] = test system: LXRb:RXRa (NR concentration 270 nM, RXRa partner concentration 90 nM)
How it was run: as §1

[5] = test system: LXRb homodimer (NR concentration 270 nM)
How it was run: as §1

[6] = test system: PPARa:RXRa (NR concentration 270 nM, RXRa partner concentration 90 nM)
How it was run: as §1

[7] = test system: PPARg:RXRa (NR concentration 180 nM, RXRa partner concentration 90 nM)
How it was run: as §1

[8] = test system: PPARg:RXRa 270nM:90nM, anti-RXR (NR concentration 270 nM, RXRa partner concentration 90 nM)
How it was run: as §1

[9] = test system: PPARg:RXRa 30nM:10nM, anti-RXR (NR concentration 30 nM, RXRa partner concentration 10 nM)
How it was run: as §1

[10] = test system: PPARg:RXRa 90nM:30nM, anti-RXR (NR concentration 90 nM, RXRa partner concentration 30 nM)
How it was run: as §1

[11] = test system: PPARg:RXRa DBDmut IVT, anti-RXR (DBD mutation: RXRa K156A/R161A, NR concentration 270 nM, RXRa partner concentration 90 nM)
How it was run: as §1

[12] = test system: PPARg:RXRa IVT, anti-PPARg (NR concentration 270 nM, RXRa partner concentration 90 nM)
How it was run: as §1

[13] = test system: PPARg DBDmut:RXRa IVT, anti-PPARg (DBD mutation: PPARg1 K132A/R137A, NR concentration 270 nM, RXRa partner concentration 90 nM)
How it was run: as §1

[14] = test system: PPARg DBDmut IVT, anti-PPARg (DBD mutation: PPARg1 K132A/R137A, NR concentration 270 nM)
How it was run: as §1

[15] = test system: PPARg homodimer (NR concentration 180 nM)
How it was run: as §1

[16] = test system: PXR:RXRa (NR concentration 270 nM, RXRa partner concentration 90 nM)
How it was run: as §1

[17] = test system: PXR homodimer (NR concentration 270 nM)
How it was run: as §1

[18] = test system: RARa:RXR (NR concentration 270 nM, RXRa partner concentration 90 nM)
How it was run: as §1

[19] = test system: RARa homodimer (NR concentration 270 nM)
How it was run: as §1

[20] = test system: RARb:RXRa (NR concentration 270 nM, RXRa partner concentration 90 nM)
How it was run: as §1

Sequence | PBM binding z-score [1] | PBM binding z-score [2] | PBM binding z-score [3] | PBM binding z-score [4] | PBM binding z-score [5] | PBM binding z-score [6] | PBM binding z-score [7] | PBM binding z-score [8] | PBM binding z-score [9] | PBM binding z-score [10] | PBM binding z-score [11] | PBM binding z-score [12] | PBM binding z-score [13] | PBM binding z-score [14] | PBM binding z-score [15] | PBM binding z-score [16] | PBM binding z-score [17] | PBM binding z-score [18] | PBM binding z-score [19] | PBM binding z-score [20]
TCTCGGAGGACACGAAGGTCAGAGCATTCCAGAG | 1.29 | 0.948 | 0.206 | 0.97 | -0.998 | 1.88 | 0.742 | 1.63 | 2.05 | 1.74 | 1.39 | 1.39 | -0.898 | -1.01 | 0.93 | 1.74 | 0.89 | 1.61 | 0.282 | 3.07
TCTAGCAGGCCAGAGGGTTACTCAAGAGGTACGG | -0.419 | -0.0387 | -1.02 | -0.282 | -1.4 | 0.38 | 0.82 | 1.73 | 1.86 | 1.81 | 0.735 | -0.175 | -1.35 | -1.09 | -0.477 | -0.175 | -0.868 | -0.0112 | -0.732 | 0.213
CCTACTGGGCCATTCAGAGGTCTTTGATCATATG | -0.281 | -0.261 | -0.37 | -0.49 | -0.94 | 0.481 | 0.251 | 0.437 | -0.397 | -0.188 | 4.08 | 3.47 | -0.147 | -0.677 | 0.234 | -0.375 | 0.0887 | -0.471 | -0.345 | 0.306
CGAACAAGGTCAGAACAGGACAGTGAAGGATGAT | 4.33 | 3.42 | 0.289 | 2.42 | 0.289 | 3.91 | 3.09 | 3.2 | 1.12 | 1.95 | 2.79 | 3.05 | 0.722 | 0.826 | 1.5 | 3.22 | 0.399 | 2.47 | 0.0836 | 4.31
GCTTGTAGAGCAAGGTTAAGAAAGACTAAGCTAA | -0.0313 | 0.442 | -0.567 | 0.174 | -1.28 | 1.5 | 1.41 | 2.77 | 0.817 | 2.03 | 2.64 | 1.72 | -0.693 | -0.41 | -0.216 | 0.206 | -0.546 | 0.613 | -0.213 | 0.514
GATACAGCGTCAAGGCCAGAGTACGCGTATTGAT | -0.565 | -0.762 | -0.347 | -0.832 | -0.969 | -0.514 | 0.602 | -0.494 | -0.309 | -0.649 | -0.697 | -0.358 | -0.853 | -0.941 | -0.474 | -0.434 | -0.406 | -0.6 | -0.441 | 0.0727
TCTTGTAGATCAGGAGGTTAAGAAAGCTGGCCAA | 0.046 | 0.738 | 0.262 | 0.752 | -0.475 | 1.46 | -0.25 | 1.8 | 2.55 | 2.11 | 1.51 | 0.654 | 0.143 | -0.244 | 0.0785 | 0.352 | -0.154 | 0.854 | -0.318 | 0.586
CGTCAAAGTTCAAAGTAACGTAACAGAAAGCAGC | 6.87 | 6.57 | 4.32 | 4.01 | 2.75 | 4.91 | 4.43 | 5.36 | 2.18 | 4.17 | 0.465 | 1.58 | 1.23 | 1.35 | 3.3 | 4.68 | 3.73 | 3.43 | 1.73 | 4.9
TCTTTTAGATCAAGCAGGTTAAGAAAGCCTGAGT | 0.715 | 0.67 | -0.177 | 0.588 | 0.409 | 1.02 | -0.669 | 1.68 | 3.39 | 2.56 | 1.41 | 0.619 | 0.997 | 1.17 | -0.29 | 0.774 | 0.132 | 0.889 | -0.0558 | 0.269
CCGAGTAGGTTATGGTGCATTCAGGCAACGGTGA | 0.234 | 0.34 | 0.363 | 0.361 | 0.234 | 1.52 | 2.04 | 3.55 | 1.15 | 3.04 | 3.71 | 2.67 | 0.333 | -0.183 | 1.25 | -0.0319 | 0.413 | 0.311 | 0.498 | 0.711
CCGACTGGGGCAGAAAGGTTAGCATACCATCCGG | -0.121 | 0.018 | -0.422 | 0.0251 | -1.09 | 1.22 | 1.22 | 1.7 | -0.0378 | 0.958 | 1.54 | 1.41 | -0.783 | -1.16 | -0.251 | 0.123 | -0.44 | 0.634 | 0.154 | 1.43
ATCGAAAGGTCGAGCTGAGTATAGAGAAAGGGAA | 4.53 | 3.69 | -0.419 | 2.54 | 0.538 | 4.36 | 2.96 | 3.02 | 1.22 | 1.96 | -0.357 | 1.22 | 1.33 | 0.108 | 0.956 | 2.5 | -0.467 | 2.89 | 0.139 | 3.94
CAAACTAGGTCAAAGGTCAAAGGCGAGCCAACCA | 8.49 | 7.21 | 4.91 | 7.14 | 2.68 | 7.65 | 14.2 | 11.5 | 14.7 | 13.9 | 8.87 | 9.3 | 4.87 | 2.24 | 4.33 | 6.93 | 1.55 | 9.2 | 2.6 | 5.86
ATATGTAGGTTACGGGTCATTCAGGTTGGTTCGC | 3.73 | 3.96 | 2.11 | 3.61 | 0.71 | 5.56 | 9.4 | 8.21 | 6.67 | 8.55 | 7.79 | 7.99 | 5.13 | 4.88 | 3.88 | 4.78 | 1.67 | 4.07 | 1.28 | 2.92

From the supplement of paper PMC6555819
